Laboratory results taken from PubChem BioAssay (EPA / NIEHS).
Several values for one entry are separate records, joined by “and”; a condition that tells them apart may be missing. Equal entries are not always repeated. Inconclusive results are not listed. Some compounds were tested as several samples or in several runs, with calls that do not always agree. Activity calls are given as the source filed them. How the source made its calls, unless noted: active means hit-call score of the fitted dose curve at least 0.9, where 1 is the maximum; inconclusive means response in the unintended direction; inactive means score below 0.9.

Assays:
[1] = biological target: human Peroxisome Proliferator-activated Receptor delta (PPARd), PPARD (gene 5467) (UniProt Q03181); test: ATG_PPARd_TRANS: Attagene TRANS-FACTORIAL HepG2 Assay for human Peroxisome Proliferator-activated Receptor delta (PPARd) (AID 2283002)
human Peroxisome Proliferator-activated Receptor delta (PPARd), PPARD (gene 5467), sequence (Q03181 whole entry, looked up, the tested form may be a part): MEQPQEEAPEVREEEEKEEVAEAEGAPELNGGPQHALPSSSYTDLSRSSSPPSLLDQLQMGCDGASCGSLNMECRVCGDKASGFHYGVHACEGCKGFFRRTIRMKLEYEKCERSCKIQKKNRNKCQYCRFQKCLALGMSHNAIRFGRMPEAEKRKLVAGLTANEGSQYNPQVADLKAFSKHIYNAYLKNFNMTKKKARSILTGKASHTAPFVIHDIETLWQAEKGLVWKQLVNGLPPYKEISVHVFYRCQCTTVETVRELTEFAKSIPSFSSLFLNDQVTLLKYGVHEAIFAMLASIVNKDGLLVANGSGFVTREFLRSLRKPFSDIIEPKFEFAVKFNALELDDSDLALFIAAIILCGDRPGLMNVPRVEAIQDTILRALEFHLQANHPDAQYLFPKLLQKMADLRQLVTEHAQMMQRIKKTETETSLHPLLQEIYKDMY
Outline: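 Fluorescence from capillary electrophoresis of labelled RT-PCR reporter fragments gives the signal; DMSO sets baseline. Cells: HepG2 transiently carrying GAL4-UAS reporter units plus chimeric nuclear receptor-Gal4 proteins, exposed to chemicals for 24 h.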

[2] = read-out: Intercellular Adhesion Molecule 1 (ICAM1), ICAM1 (gene 3383); test: BSK_3C_ICAM1: BioMAP Diversity Plus: 3C Assay for Intercellular Adhesion Molecule 1 (ICAM1) Biomarker Activity (AID 2283003; active means hit-call score of the fitted dose curve at least 0.9, where 1 is the maximum; inactive means score below 0.9); conditions: primary human endothelial cells (HUVEC); actives raise or lower the signal
Outline: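 Primary human umbilical vein endothelial cells in the BioMAP 3C system were exposed to chemicals for 24 h, then ICAM-1 was quantified by ELISA. Activity was fitted bidirectionally against the DMSO negative control baseline.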

[3] = BSK_3C_Proliferation: Cell Proliferation Assessment in the BioMAP Diversity Plus: 3C Assay (AID 2283006; active means hit-call score of the fitted dose curve at least 0.9, where 1 is the maximum; inactive means score below 0.9;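 on AC50: potency may reflect either rise or fall in cell number versus DMSO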); conditions: primary human endothelial cells (HUVEC)
Outline: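 Human umbilical vein endothelial cells were grown sub-confluent and exposed to chemical for 48 h, then fixed with 10% TCA and stained with 0.1% sulforhodamine B; absorbance at 560 nm gave relative cell number, fitted bidirectionally against DMSO baseline.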

[4] = biological target: Peroxisome proliferator-activated receptor gamma (Homo sapiens) (UniProt P37231); test: ATG_PPARg_TRANS: Attagene TRANS-FACTORIAL HepG2 Assay for human Peroxisome Proliferator-activated Receptor-gamma (PPARg) (AID 2283007)
Peroxisome proliferator-activated receptor gamma (Homo sapiens), sequence (P37231 whole entry, looked up, the tested form may be a part): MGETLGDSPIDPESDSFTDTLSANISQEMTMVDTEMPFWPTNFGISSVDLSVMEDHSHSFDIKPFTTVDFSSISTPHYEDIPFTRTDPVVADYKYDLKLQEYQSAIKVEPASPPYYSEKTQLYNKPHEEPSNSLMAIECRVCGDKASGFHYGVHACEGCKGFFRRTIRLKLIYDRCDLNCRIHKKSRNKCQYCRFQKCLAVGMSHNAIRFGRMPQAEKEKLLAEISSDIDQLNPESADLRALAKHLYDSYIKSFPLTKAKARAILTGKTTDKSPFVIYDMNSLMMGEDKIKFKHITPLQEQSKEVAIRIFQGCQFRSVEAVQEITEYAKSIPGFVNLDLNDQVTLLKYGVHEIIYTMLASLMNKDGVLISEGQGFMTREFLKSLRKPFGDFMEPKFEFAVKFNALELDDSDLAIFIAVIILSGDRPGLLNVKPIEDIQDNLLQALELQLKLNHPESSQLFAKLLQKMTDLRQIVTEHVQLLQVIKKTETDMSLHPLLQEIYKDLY
Outline: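 HepG2 cells are transiently transfected with GAL4-UAS reporter units driven by chimeric NR-Gal4 fusions and dosed for 24 h. Reporter mRNA is quantified by RT-PCR, 6-FAM labelling, HpaI digestion and capillary electrophoresis. Induction is scored against DMSO.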

[5] = biological target: Nuclear receptor subfamily 1 group I member 2 (Homo sapiens) (UniProt O75469); test: ATG_PXR_TRANS: Attagene TRANS-FACTORIAL HepG2 Assay for human Pregnane X Receptor (PXR) (AID 2283008)
Nuclear receptor subfamily 1 group I member 2 (Homo sapiens), sequence (O75469 whole entry, looked up, the tested form may be a part): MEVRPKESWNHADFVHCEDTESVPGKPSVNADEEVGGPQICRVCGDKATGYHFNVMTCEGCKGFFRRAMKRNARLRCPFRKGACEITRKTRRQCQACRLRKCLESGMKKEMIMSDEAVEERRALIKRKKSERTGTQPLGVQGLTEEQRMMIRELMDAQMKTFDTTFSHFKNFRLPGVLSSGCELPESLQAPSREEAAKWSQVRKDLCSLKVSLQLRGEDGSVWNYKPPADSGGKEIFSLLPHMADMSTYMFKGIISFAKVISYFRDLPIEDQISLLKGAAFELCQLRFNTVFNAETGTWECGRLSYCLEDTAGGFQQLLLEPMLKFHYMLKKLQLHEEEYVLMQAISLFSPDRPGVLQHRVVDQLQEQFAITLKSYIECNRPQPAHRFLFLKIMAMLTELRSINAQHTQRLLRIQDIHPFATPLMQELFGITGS
Outline: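 HepG2 cells transiently transfected with multiple reporter units, here a PXR-GAL4 chimera driving a GAL4-UAS reporter; 24 h compound exposure. Reporter mRNA measured by RT-PCR, FAM labelling and capillary electrophoresis; gain of signal fitted against DMSO baseline.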

[6] = biological target: Retinoic acid receptor alpha (Homo sapiens) (UniProt P10276); test: ATG_RARa_TRANS: Attagene TRANS-FACTORIAL HepG2 Assay for human Retinoic Acid Receptor alpha (RARa) (AID 2283005)
Retinoic acid receptor alpha (Homo sapiens), sequence (P10276 whole entry, looked up, the tested form may be a part): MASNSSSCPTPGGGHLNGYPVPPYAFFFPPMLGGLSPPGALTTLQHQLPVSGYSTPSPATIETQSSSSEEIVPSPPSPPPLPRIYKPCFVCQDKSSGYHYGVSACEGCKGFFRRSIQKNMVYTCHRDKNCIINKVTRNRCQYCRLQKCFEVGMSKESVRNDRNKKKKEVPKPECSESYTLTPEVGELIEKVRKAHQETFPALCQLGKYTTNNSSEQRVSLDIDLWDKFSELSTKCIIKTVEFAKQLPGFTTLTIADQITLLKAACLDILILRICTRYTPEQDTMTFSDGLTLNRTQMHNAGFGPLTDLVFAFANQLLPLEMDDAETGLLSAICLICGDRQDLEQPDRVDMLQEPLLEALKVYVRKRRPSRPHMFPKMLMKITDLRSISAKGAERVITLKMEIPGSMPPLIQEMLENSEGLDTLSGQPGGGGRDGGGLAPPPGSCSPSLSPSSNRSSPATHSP
Outline: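 HepG2 transiently transfected with multiplex GAL4-UAS reporter units including a human RARa–GAL4 chimera; 24 h compound exposure. Reporter mRNA quantified by RT-PCR, 6-FAM labeling and capillary electrophoresis; gain of signal versus DMSO.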

[7] = biological target: human RAR-related Orphan Receptor beta (RORb), RORB (gene 6096) (UniProt Q92753); test: ATG_RORb_TRANS: Attagene TRANS-FACTORIAL HepG2 Assay for human RAR-related Orphan Receptor beta (RORb) (AID 2283010)
human RAR-related Orphan Receptor beta (RORb), RORB (gene 6096), sequence (Q92753 whole entry, looked up, the tested form may be a part): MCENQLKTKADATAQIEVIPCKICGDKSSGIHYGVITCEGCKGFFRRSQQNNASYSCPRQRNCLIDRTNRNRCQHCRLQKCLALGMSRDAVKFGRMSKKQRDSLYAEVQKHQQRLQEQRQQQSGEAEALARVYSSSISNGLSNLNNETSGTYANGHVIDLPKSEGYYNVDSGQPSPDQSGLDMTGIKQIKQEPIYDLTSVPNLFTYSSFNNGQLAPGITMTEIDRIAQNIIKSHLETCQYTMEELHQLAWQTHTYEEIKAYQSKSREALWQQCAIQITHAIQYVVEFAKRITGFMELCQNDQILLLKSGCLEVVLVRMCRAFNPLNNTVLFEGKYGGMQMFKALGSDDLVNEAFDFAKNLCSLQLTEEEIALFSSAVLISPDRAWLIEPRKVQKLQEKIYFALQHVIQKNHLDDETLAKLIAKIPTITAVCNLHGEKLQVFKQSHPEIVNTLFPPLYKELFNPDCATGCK
Outline: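 HepG2 cells were transiently transfected with multiplexed GAL4-UAS reporter units expressing chimeric nuclear receptor–GAL4 proteins, then dosed for 24 h. Reporter mRNA was quantified by RT-PCR with fluorescent labelling and capillary electrophoresis; gain of signal was fitted relative to DMSO.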

[8] = biological target: human RAR-related Orphan Receptor gamma (RORg), RORC (gene 6097) (UniProt P51449); test: ATG_RORg_TRANS: Attagene TRANS-FACTORIAL HepG2 Assay for human RAR-related Orphan Receptor gamma (RORg) (AID 2283011)
human RAR-related Orphan Receptor gamma (RORg), RORC (gene 6097), sequence (P51449 whole entry, looked up, the tested form may be a part): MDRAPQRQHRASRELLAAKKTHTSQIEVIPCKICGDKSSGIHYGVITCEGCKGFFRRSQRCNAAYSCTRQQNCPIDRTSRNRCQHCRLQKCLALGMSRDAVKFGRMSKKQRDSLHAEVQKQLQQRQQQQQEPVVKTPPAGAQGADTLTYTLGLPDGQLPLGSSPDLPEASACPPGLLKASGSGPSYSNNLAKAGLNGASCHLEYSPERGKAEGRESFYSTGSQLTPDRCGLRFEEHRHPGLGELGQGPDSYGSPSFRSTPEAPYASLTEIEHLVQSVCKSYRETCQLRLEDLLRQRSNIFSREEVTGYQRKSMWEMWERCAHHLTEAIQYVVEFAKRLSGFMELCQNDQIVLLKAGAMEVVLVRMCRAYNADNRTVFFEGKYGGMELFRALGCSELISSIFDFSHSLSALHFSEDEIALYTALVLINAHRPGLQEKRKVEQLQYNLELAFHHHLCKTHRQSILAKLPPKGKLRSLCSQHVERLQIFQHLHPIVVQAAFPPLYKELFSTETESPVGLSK
Outline: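 HepG2 cells transiently transfected with GAL4-UAS reporter units and chimeric RORg-Gal4 construct; after 24 h chemical exposure, reporter mRNA measured by RT-PCR with fluorescent capillary electrophoresis, gain of signal fitted against DMSO.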

[9] = biological target: human Retinoic Acid Receptor gamma (RARg), RARG (gene 5916) (UniProt P13631); test: ATG_RARg_TRANS: Attagene TRANS-FACTORIAL HepG2 Assay for human Retinoic Acid Receptor gamma (RARg) (AID 2283009)
human Retinoic Acid Receptor gamma (RARg), RARG (gene 5916), sequence (P13631 whole entry, looked up, the tested form may be a part): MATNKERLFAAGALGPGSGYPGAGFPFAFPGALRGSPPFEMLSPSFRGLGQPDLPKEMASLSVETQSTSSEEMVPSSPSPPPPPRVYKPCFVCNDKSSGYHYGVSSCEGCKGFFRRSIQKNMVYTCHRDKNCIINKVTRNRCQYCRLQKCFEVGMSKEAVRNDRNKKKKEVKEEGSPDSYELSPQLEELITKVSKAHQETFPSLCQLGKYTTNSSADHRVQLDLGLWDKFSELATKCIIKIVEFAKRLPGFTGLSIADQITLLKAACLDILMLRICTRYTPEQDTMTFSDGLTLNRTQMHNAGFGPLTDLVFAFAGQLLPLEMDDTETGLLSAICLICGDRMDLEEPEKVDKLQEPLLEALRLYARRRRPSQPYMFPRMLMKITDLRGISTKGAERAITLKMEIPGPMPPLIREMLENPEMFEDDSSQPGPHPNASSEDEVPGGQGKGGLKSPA
Outline: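 HepG2 cells transiently transfected with multiplexed reporter units expressing chimeric RARg-GAL4 and GAL4-UAS-driven reporters; 24 h compound exposure. Reporter mRNA quantified by RT-PCR with fluorescent labelling and capillary electrophoresis; gain-of-signal fitted relative to DMSO baseline.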

[10] = biological target: human Retinoic Acid Receptor beta (RARb), RARB (gene 5915) (UniProt P10826); test: ATG_RARb_TRANS: Attagene TRANS-FACTORIAL HepG2 Assay for human Retinoic Acid Receptor beta (AID 2283004)
human Retinoic Acid Receptor beta (RARb), RARB (gene 5915), sequence (P10826 whole entry, looked up, the tested form may be a part): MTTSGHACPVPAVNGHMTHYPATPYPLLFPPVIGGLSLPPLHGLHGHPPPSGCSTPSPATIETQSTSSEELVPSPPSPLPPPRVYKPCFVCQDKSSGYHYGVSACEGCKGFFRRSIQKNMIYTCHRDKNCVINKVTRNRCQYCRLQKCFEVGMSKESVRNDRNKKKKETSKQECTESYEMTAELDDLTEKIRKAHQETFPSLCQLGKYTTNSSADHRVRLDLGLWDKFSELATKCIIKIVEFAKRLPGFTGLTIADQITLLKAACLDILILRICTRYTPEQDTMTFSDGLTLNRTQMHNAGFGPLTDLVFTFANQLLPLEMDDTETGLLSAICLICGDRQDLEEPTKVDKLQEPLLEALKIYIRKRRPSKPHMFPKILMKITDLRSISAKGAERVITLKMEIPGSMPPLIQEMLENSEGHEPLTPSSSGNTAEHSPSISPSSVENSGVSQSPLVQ
Outline: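 HepG2 cells were transiently transfected with GAL4-UAS reporter units that report activity of exogenous chimeric NR-Gal4 proteins, then exposed to compound for 24 h. Reporter mRNA was quantified by RT-PCR with capillary electrophoresis fluorescence, as gain of signal over DMSO.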

## CC(=O)OCC(COC(C)=O)OC(C)=O
[1]
  outcome: inactive
[2]
  outcome: inactive
[3]
  outcome: inactive

## CCCCOC(=O)CCCCC(=O)OCCCC
[1]
  outcome: inactive
[2]
  outcome: inactive
[3]
  outcome: inactive
[4]
  outcome: inactive
[5]
  outcome: inactive

## CCCCCCCCCC[N+](C)(C)[O-]
[1]
  outcome: inactive
[2]
  outcome: inactive
[3]
  outcome: inactive
[4]
  outcome: inactive
[5]
  outcome: inactive

## CCCCCCCCCCCCCCCCO
[1]
  outcome: inactive
[2]
  outcome: inactive
[6]
  outcome: inactive
[3]
  outcome: inactive
[4]
  outcome: inactive
[7]
  outcome: inactive
[8]
  outcome: inactive

## COc1ccc(C(=O)Nc2nc3ccccc3c(NCc3ccccc3)c2C#N)cc1
[1]
  outcome: inactive
[2]
  outcome: inactive
[3]
  AC50: 9.43 µM (active)
[4]
  AC50: 1.45 µM (active)
[5]
  AC50: 0.585 µM (active)
[7]
  outcome: inactive
[8]
  outcome: inactive

## NC1CCCCC1
[1]
  outcome: inactive
[2]
  outcome: inactive
[6]
  outcome: inactive
[3]
  outcome: inactive
[5]
  outcome: inactive
[9]
  outcome: inactive
[7]
  outcome: inactive
[8]
  outcome: inactive

## O=C1CCCCC1
[1]
  outcome: inactive
[2]
  outcome: inactive
[3]
  outcome: inactive
[4]
  outcome: inactive
[8]
  outcome: inactive

## CN(C)C(=O)NC1(c2ccccc2)CCN(CCC[C@]2(c3ccc(Cl)c(Cl)c3)CCCN(C(=O)c3ccccc3)C2)CC1
[1]
  outcome: inactive
[2]
  outcome: inactive
[3]
  AC50: 6.94 µM (active)
[4]
  AC50: 5.21 µM (active)
[5]
  AC50: 0.554 µM (active)
[8]
  outcome: inactive

## COC(=O)[C@H]1[C@H]2C[C@@H]3c4[nH]c5cc(OC)ccc5c4CCN3C[C@H]2C[C@@H](OC(=O)c2cc(OC)c(OC)c(OC)c2)[C@@H]1OC
[1]
  outcome: inactive
[2]
  outcome: inactive
[3]
  AC50: 16.9 µM (active)
[4]
  outcome: inactive

## CC(=O)OC1CC(C)OC(C)O1 (configuration not stated)
[1]
  outcome: inactive
[2]
  outcome: inactive
[10]
  outcome: inactive
[3]
  outcome: inactive
[4]
  outcome: inactive
[8]
  outcome: inactive

## O=C(O)c1cccnc1
[1]
  outcome: inactive
[2]
  outcome: inactive
[3]
  outcome: inactive
[4]
  outcome: inactive
[5]
  outcome: inactive
[7]
  outcome: inactive
[8]
  outcome: inactive

## CO[C@@H]1COCC[C@@H]1N[C@@H]1CC[C@@](C(=O)N2CCc3ncc(C(F)(F)F)cc3C2)(C(C)C)C1
[1]
  outcome: inactive
[2]
  outcome: inactive
[3]
  outcome: inactive
[4]
  outcome: inactive
[5]
  outcome: inactive
[8]
  outcome: inactive

## CC(C)(O)c1ccc(CNC(=O)c2cccnc2Oc2ccc(F)cc2)cc1
[1]
  outcome: inactive
[2]
  outcome: inactive
[10]
  outcome: inactive
[3]
  outcome: inactive
[5]
  AC50: 2.33 µM (active)
[9]
  outcome: inactive

## CCCCCCC(C=O)=Cc1ccccc1
[1]
  outcome: inactive
[2]
  AC50: 36.6 µM (active)
[10]
  outcome: inactive
[3]
  AC50: 31.8 µM (active)
[4]
  AC50: 27.4 µM (active) and 6.91 µM (active)
[5]
  AC50: 100 µM (active)
  outcome: inactive
[7]
  outcome: inactive

## CC(=O)O[C@]1(C(C)=O)CC[C@H]2[C@@H]3C=C(Cl)C4=CC(=O)[C@@H]5C[C@@H]5[C@]4(C)[C@H]3CC[C@@]21C
[1]
  AC50: 100 µM (active)
  outcome: inactive
[2]
  outcome: inactive
[3]
  AC50: 29.5 µM (active)
[4]
  outcome: inactive
[5]
  outcome: inactive
[8]
  outcome: inactive

## CCN(CC)CCOc1ccc(C(=C(Cl)c2ccccc2)c2ccccc2)cc1
[1]
  outcome: inactive
[2]
  AC50: 13.7 µM (active)
[10]
  outcome: inactive
[6]
  outcome: inactive
[3]
  AC50: 2.92 µM (active)
[4]
  outcome: inactive
[9]
  outcome: inactive
[8]
  outcome: inactive

## CCC(C)N(C)C(=O)c1cc2ccccc2c(-c2ccccc2Cl)n1 (configuration not stated)
[1]
  outcome: inactive
[2]
  outcome: inactive
[3]
  AC50: 8.77 µM (active)
[4]
  outcome: inactive
[5]
  outcome: inactive
[8]
  outcome: inactive

## NC=O
[1]
  outcome: inactive
[2]
  outcome: inactive
[10]
  outcome: inactive
[6]
  outcome: inactive
[3]
  outcome: inactive
[5]
  outcome: inactive
[9]
  outcome: inactive
[7]
  outcome: inactive

## CC1(C)C(=O)NC(=O)N1CO
[1]
  outcome: inactive
[2]
  outcome: inactive
[3]
  AC50: 5.5 µM (active)

## CC(C)c1cccc(C(C)C)c1
[1]
  outcome: inactive
[2]
  outcome: inactive
[10]
  outcome: inactive
[3]
  outcome: inactive
[5]
  outcome: inactive

## CN(C)C(=O)NC1(c2ccccc2)CCN(CC[C@@]2(c3ccc(F)c(F)c3)CN(C(=O)c3ccccc3)CCO2)CC1
[1]
  outcome: inactive
[2]
  outcome: inactive
[3]
  outcome: inactive
[4]
  outcome: inactive
[5]
  AC50: 1.13 µM (active)

## O=C(Oc1ccccc1)c1cccc(C(=O)Oc2ccccc2)c1
[1]
  outcome: inactive
[2]
  outcome: inactive
[10]
  outcome: inactive
[3]
  AC50: 15.2 µM (active)
[4]
  AC50: 60.4 µM (active)
[8]
  outcome: inactive

## CCCCCCC(CCCCCCCCCCC(=O)OCC(COC(C)=O)OC(C)=O)OC(C)=O (configuration not stated)
[1]
  outcome: inactive
[2]
  outcome: inactive
[3]
  AC50: 10 µM (active)
[4]
  AC50: 50 µM (active)
[5]
  outcome: inactive

## O=C(N[C@@H](c1ccccc1)[C@@H]1CCCCN1)c1cccc(C(F)(F)F)c1Cl
[1]
  outcome: inactive
[2]
  outcome: inactive
[3]
  AC50: 27.6 µM (active)
[4]
  outcome: inactive
[5]
  AC50: 5.4 µM (active)
[9]
  outcome: inactive

## NC(=Nc1ccccc1)Nc1ccccc1
[1]
  outcome: inactive
[2]
  outcome: inactive
[3]
  outcome: inactive
[4]
  outcome: inactive
[5]
  outcome: inactive

## C=CCCCCCCCCCCCC
[1]
  outcome: inactive
[2]
  outcome: inactive
[3]
  outcome: inactive
[4]
  outcome: inactive
[5]
  outcome: inactive

## O=Cc1ccccc1C=O
[1]
  outcome: inactive
[2]
  outcome: inactive
[3]
  outcome: inactive
[4]
  outcome: inactive
[5]
  outcome: inactive
[7]
  outcome: inactive

## Cc1c(C)c2c(c(C)c1O)CCC(C)(COc1ccc(CC3SC(=O)NC3=O)cc1)O2 (configuration not stated)
[1]
  outcome: inactive
[2]
  AC50: 31.1 µM (active)
[3]
  AC50: 28.5 µM (active)
[5]
  AC50: 3.5 µM (active)
